Several values for one entry are separate records, joined by “and”; a condition that tells them apart may be missing. Equal entries are not always repeated. Some structures have more than one record in an assay (separate samples or runs), and their calls can disagree. Activity calls are given as the source filed them. Rule for the calls: active = hit-call score of the fitted dose curve at least 0.9, where 1 is the maximum; inconclusive = response in the unintended direction; inactive = score below 0.9.
Assay: CPHEA_Stoker_NIS_Cytotoxicity: Cytotoxicity Assessment for CPHEA's Radioactive Iodide Uptake (RAIU) Assay for Sodium/Iodide Symporter (NIS) Inhibition, Stoker and Laws Labs (AID 2283897);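 for AC50: active means loss of ATP signal versus DMSO meaning cytotoxicity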
Description: CPHEA_Stoker_NIS is a cell-based, single-readout assay that uses hNIS-HEK293T-EPA, a novel human kidney cell line expressing human NIS, with measurements taken at 2 hours after chemical dosing in a 96-well plate. This radioactive iodide uptake (RAIU) assay is used to identify inhibitors of NIS-mediated iodide uptake. A parallel cytoxicity assay (Cell Titer Glo, Promega) was also run in the same cell line.CPHEA_Stoker_NIS_Cytotoxicity is one of 2 assay components measured from the CPHEA_Stoker_NIS assay. It is designed to make measurements of atp content, a form of viability reporter, as detected with bioluminescence signals by Luciferase-coupled ATP quantitation technology.Data from the assay component CPHEA_Stoker_NIS_Cytotoxicity was analyzed at the endpoint, CPHEA_Stoker_NIS_Cytotoxicity, in the positive analysis fitting direction relative to DMSO as the negative control and baseline of activity. Using a type of viability reporter, measures of ATP content for loss-of-signal activity can be used to understand the viability. To generalize the intended target to other relatable targets, this assay endpoint is annotated to the cell cycle intended target family, where the subfamily is cytotoxicity.
hNIS-HEK293T-EPA cells were seeded with a MultiFlo FX dispenser (BioTek, Winooski, VT) into ScintiPlate-96 microplates (Perkin Elmer, Waltham, MA) at a density of 4.0x10^4 cells per well in 200uL growth media and incubated for 40 hours before experimentation. On day of the assay, carrier-free 125I (Perkin-Elmer, Waltham, MA; specific activity: 17.4Ci/mg) was diluted with Hanks' balanced salt solution (Sigma, St. Louis, MO) supplemented with 10mM HEPES (uptake buffer; pH 7.4) at 5uCi/mL (288pg 125I/mL uptake buffer; 2.30nM). The assay was initiated by washing cells twice with 200uL uptake buffer using a 96-well Tecan HydroSpeed plate washer (Tecan, Mannedorf, Switzerland). Uptake buffer (59.7uL) was then added back to each well. Chemical samples (350nL at 200X) were administered using the HDR tool as previously described to achieve a 1X chemical/0.5% final DMSO concentration with subsequent addition of 10uL of 125I dilution (final [125I]: 329pM; 2.88pg/well) for a final reaction volume of 70uL/well. Cells were incubated at room temperature for 2 hours and then washed twice with 200uL ice cold uptake buffer. All uptake buffer was aspirated from wells, plates were sealed, and read on a MicroBeta2 plate reader (Perkin Elmer, Waltham, MA) using a detection protocol to measure CPM corresponding to intracellular 125I concentration. Each chemical concentration (0.001, 0.01, 0.1, 1.0, 10, and 100uM) was assayed in triplicate with three independent biological replicate plates (3 sequential cell passages). Additionally, a concentration response of NaClO4 (0.001, 0.01, 0.1, 1.0, 10, and 100uM) served as a positive control inhibition curve on each RAIU assay plate. DMSO control wells were assayed on each plate as a measure of maximum iodide uptake for normalization and determination of intra- and inter-assay variation. (Toxicol In Vitro, 2017, 40:66-78).

SMILES	outcome	AC50
Cc1c(F)c(F)c(COC(=O)C2C(/C=C(\Cl)C(F)(F)F)C2(C)C)c(F)c1F (centres undefined)	inactive	–
CCc1nn(C)c(C(=O)NCc2ccc(C(C)(C)C)cc2)c1Cl	–	9.92 µM (active)
CON(C)C(=O)Nc1ccc(Cl)c(Cl)c1	inactive	–
COc1nc(NC(C)C)nc(NC(C)C)n1	inactive	–
N#Cc1cc(Br)c(O)c(Br)c1	inactive	–
C=CC1(C)OC(=O)N(c2cc(Cl)cc(Cl)c2)C1=O (centres undefined)	inactive	–
Oc1ccccc1-c1ccccc1	inactive	–
Cc1ccc(-c2c(Cl)nc(C#N)n2S(=O)(=O)N(C)C)cc1	inactive	–
CCCN(CCC)c1c([N+](=O)[O-])cc(S(N)(=O)=O)cc1[N+](=O)[O-]	inactive	–
CCCCOC(=O)c1ccccc1C(=O)OCCCC	inactive	–
N#CC(CCc1ccc(Cl)cc1)(Cn1cncn1)c1ccccc1 (centres undefined)	–	60.2 µM (active)
CC(C)(C)c1ccc(CSc2cnn(C(C)(C)C)c(=O)c2Cl)cc1	inactive	–
OC(c1ccc(Cl)cc1)(c1cncnc1)c1ccccc1Cl (centres undefined)	inactive	–
CCOP(=S)(OCC)SCn1c(=O)oc2cc(Cl)ccc21	inactive	–
N#Cc1nn(-c2c(Cl)cc(C(F)(F)F)cc2Cl)c(N)c1S(=O)C(F)(F)F (centres undefined)	inactive	–
O=C(Nc1ccccc1)Nc1ccnc(Cl)c1	–	40.1 µM (active)
COc1ccc(C(c2ccc(OC)cc2)C(Cl)(Cl)Cl)cc1	inactive	–

SMILES	outcome	AC50
CS/C(C)=N/OC(=O)N(C)SN(C)C(=O)O/N=C(\C)SC	inactive	–
C=CCC1=C(C)[C@@H](OC(=O)[C@@H]2[C@@H](C=C(C)C)C2(C)C)CC1=O	inactive	–
COP(=S)(OC)Oc1nc(Cl)c(Cl)cc1Cl	inactive	–
COC(=O)C(C)Oc1ccc(Oc2ccc(Cl)cc2Cl)cc1 (centres undefined)	inactive	–
CCCC1COC(Cn2cncn2)(c2ccc(Cl)cc2Cl)O1 (centres undefined)	inactive	–
CN(C)C(=S)SSC(=S)N(C)C	inactive	–
CCCCNC(=O)OCC#CI	inactive	–
CCOC(=O)C(Cl)Cc1cc(-n2nc(C)n(C(F)F)c2=O)c(F)cc1Cl (centres undefined)	inactive	–
CCON=C(CC)C1=C(O)CC(c2c(C)cc(C)cc2C)CC1=O (centres undefined)	inactive	–
CC1COC(Cn2cncn2)(c2ccc(Oc3ccc(Cl)cc3)cc2Cl)O1 (centres undefined)	–	29 µM (active)
CC(C)Oc1cc(-n2nc(C(C)(C)C)oc2=O)c(Cl)cc1Cl	inactive	–
C=CCC1=C(C)C(OC(=O)C2C(C=C(C)C)C2(C)C)CC1=O (centres undefined)	inactive	1.04 µM (active) and 50 µM (active)
C#CCOS(=O)OC1CCCCC1Oc1ccc(C(C)(C)C)cc1 (centres undefined)	inactive	–
Fc1ccc(Oc2ccnc3cc(Cl)cc(Cl)c23)cc1	inactive	–
COC(=O)N(OC)c1ccccc1COc1ccn(-c2ccc(Cl)cc2)n1	inactive	–
CCOC(=O)CC(SP(=S)(OC)OC)C(=O)OCC (centres undefined)	inactive	–

— PubChem BioAssay (EPA / NIEHS)
